A number with no mark means an inactive call. Calls come from the whole dose curve; as a rule, active = well fitted curve in the direction sought with a large enough effect; inconclusive = small, poorly fitted or top-dose-only effect, or another doubt; inactive = no such curve, though single readings can be large or run the other way.
biological target: T1, Hexokinase-4 (Homo sapiens) + Glucokinase regulatory protein (Homo sapiens) (UniProt P35557+Q14397); assay: qHTS assay for inhibitors of recombinant human GCK-GKRP interaction: ADP-Glo assay (AID 743206); conditions: ADP-Glo luminescence, 60 min, 0% = vehicle-only wells with enzyme present; series mostly up to 76.9 µM; activity, positive = activation: at the top concentration;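 note: plate controls were DMSO plus enzyme for no effect and no enzyme for full effect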
Outline: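 GST-GCK and FLAG-GKRP (15 nM each in the dispensed mix, with 2 uM S6P) react with 0.4 mM ATP and 5 mM glucose (final) in Hepes pH 7.6 for 60 min at room temperature. ADP is measured by ADP-Glo luminescence.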

T1 sequence (P35557 whole entry, looked up): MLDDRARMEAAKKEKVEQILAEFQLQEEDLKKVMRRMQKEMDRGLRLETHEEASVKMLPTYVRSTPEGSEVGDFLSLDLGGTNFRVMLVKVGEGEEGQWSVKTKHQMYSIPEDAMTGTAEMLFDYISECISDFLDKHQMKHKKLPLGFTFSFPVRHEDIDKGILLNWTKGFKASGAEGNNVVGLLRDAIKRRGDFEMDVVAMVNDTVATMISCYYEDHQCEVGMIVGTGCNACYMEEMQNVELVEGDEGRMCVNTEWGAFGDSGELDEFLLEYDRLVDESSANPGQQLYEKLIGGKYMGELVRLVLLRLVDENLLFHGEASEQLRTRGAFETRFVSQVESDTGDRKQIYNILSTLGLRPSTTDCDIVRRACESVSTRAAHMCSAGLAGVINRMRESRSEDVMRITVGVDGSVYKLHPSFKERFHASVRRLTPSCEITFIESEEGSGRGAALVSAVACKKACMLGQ
T1 sequence (Q14397 whole entry, looked up): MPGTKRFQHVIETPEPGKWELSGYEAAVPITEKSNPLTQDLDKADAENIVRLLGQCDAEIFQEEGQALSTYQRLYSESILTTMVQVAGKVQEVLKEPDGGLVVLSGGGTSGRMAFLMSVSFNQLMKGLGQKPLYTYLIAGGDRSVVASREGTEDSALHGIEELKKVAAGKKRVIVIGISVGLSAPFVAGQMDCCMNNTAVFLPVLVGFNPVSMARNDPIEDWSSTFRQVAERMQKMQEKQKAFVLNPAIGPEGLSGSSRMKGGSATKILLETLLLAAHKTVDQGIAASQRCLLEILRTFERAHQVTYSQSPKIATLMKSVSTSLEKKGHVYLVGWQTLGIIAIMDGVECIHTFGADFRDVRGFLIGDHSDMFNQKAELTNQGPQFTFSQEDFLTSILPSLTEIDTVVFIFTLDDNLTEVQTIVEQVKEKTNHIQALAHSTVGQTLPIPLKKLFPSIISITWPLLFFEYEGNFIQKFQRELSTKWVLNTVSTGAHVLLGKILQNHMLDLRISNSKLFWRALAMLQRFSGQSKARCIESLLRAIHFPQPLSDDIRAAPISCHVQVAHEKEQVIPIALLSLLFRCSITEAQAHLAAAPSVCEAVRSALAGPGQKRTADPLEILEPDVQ

Row | Compound | activity, positive = activation
1 | CCC(=O)c1ccc2c(c1)N(CCCN(C)C)c1ccccc1S2 | 2.56%
2 | OCCN1CCN(CCCN2c3ccccc3C=Cc3ccccc32)CC1 | 0.849%
3 | CCc1cccc(N(C)C(N)=Nc2cccc3ccccc23)c1 | -2.26%
4 | CCN(CC)CCNC(=O)c1cc(S(C)(=O)=O)ccc1OC | 0.857%
5 | Cc1ccc(Cl)c(Nc2ccccc2C(=O)O)c1Cl | 5.19%
6 | CCCN(CCC)CCc1cccc2c1CC(=O)N2 | -0.239%
7 | CN(C)CCN(Cc1cccs1)c1ccccn1 | -0.864%
8 | CCN1CCc2nc(N)oc2CC1 | 3.87%
9 | C[n+]1cc2c3c(ccc2c2ccc4cc5c(cc4c21)OCO5)OCO3 | -2.85%
10 | Nc1c2c(nc3ccccc13)CCCC2O (stereo not drawn) | 3.22%
11 | CN(C)CCCN1c2ccccc2Sc2ccccc21 | -3.07%
12 | COc1ccc(CCN(C)CCCC(C#N)(c2cc(OC)c(OC)c(OC)c2)C(C)C)cc1OC (stereo not drawn) | 0.69%
13 | CCn1ccnc1CC1COc2ccccc2O1 (stereo not drawn) | 0.36%
14 | C[N+](C)(C)CCOC(N)=O | 4.75%
15 | CC(N=C(NC#N)Nc1ccncc1)C(C)(C)C (stereo not drawn) | -1.44%

biological target: T1, Hexokinase-4 (Homo sapiens) + Glucokinase regulatory protein (Homo sapiens); assay: qHTS assay for inhibitors of recombinant human GCK-GKRP interaction: HTRF assay (AID 743207); conditions: recombinant GCK-GKRP HTRF binding, 60 min, with sorbitol-6-phosphate; series mostly up to 57.5 µM; activity change, negative = inhibition: at the top concentration;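 note: 0% = DMSO with GCK present and -100% = DMSO wells lacking GCK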
Outline: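 Titration screening format: recombinant GST-GCK and FLAG-GKRP at 5 nM, S6P at 2 uM, labelled anti-tag antibodies, 60 min at RT, dual-wavelength HTRF readout.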

Row | Compound | activity change, negative = inhibition
16 | C[C@]12CCC(=O)C=C1CC[C@@H]1[C@@H]2C(=O)C[C@@]2(C)[C@H]1CC[C@]2(O)C(=O)CO | 5.15%
17 | CNCCC(Oc1ccccc1OC)c1ccccc1 (stereo not drawn) | 6.96%
18 | CC(=O)[C@]1(O)Cc2c(O)c3c(c(O)c2[C@@H](O[C@H]2C[C@H](N)[C@H](O)[C@H](C)O2)C1)C(=O)c1ccccc1C3=O | 1.74%
19 | CC(C)(C)c1ccc(C(=O)CCCN2CCC(OC(c3ccccc3)c3ccccc3)CC2)cc1 | 4.5%
20 | CC(C)NNC(=O)c1ccncc1 | 2.02%
21 | CCN(CC)CCCN(c1ccccc1)C1Cc2ccccc2C1 | -3.81%
22 | CC(C(=O)O)c1ccc(CC2CCCC2=O)cc1 (stereo not drawn) | -5.54%
23 | OC(CCN1CCCCC1)(c1ccccc1)C1CCCCC1 (stereo not drawn) | 11.1%
24 | FC(F)(F)c1ccccc1-n1ccnc1 | 10.5%
25 | CN1CCN(C2=Nc3ccccc3Oc3ccc(Cl)cc32)CC1 | -7.87%
26 | C[C@]12C=CC(=O)C=C1CC[C@H]1[C@@H]3C[C@@H](O)[C@](O)(C(=O)CO)[C@@]3(C)C[C@H](O)[C@@]12F | -0.854%
27 | CC1=C(C)C(=O)C(CCCCC#CCCCC#CCO)=C(C)C1=O | -1.62%
28 | CCCCNC(=O)NS(=O)(=O)c1ccc(C)cc1 | -6.1%
29 | CCC(=O)c1ccc2c(c1)N(CCCN(C)C)c1ccccc1S2 | -0.348%
30 | OCCN1CCN(CCCN2c3ccccc3C=Cc3ccccc32)CC1 | 2.36%
31 | CCN(CC)CCNC(=O)c1cc(S(C)(=O)=O)ccc1OC | -11%
32 | CCN1CCc2nc(N)oc2CC1 | 9.71%
33 | C[n+]1cc2c3c(ccc2c2ccc4cc5c(cc4c21)OCO5)OCO3 | -4.1%
34 | Nc1c2c(nc3ccccc13)CCCC2O (stereo not drawn) | -1.49%
35 | CN(C)CCCN1c2ccccc2Sc2ccccc21 | 12.7%
36 | COc1ccc(CCN(C)CCCC(C#N)(c2cc(OC)c(OC)c(OC)c2)C(C)C)cc1OC (stereo not drawn) | 18.5%
37 | C[N+](C)(C)CCOC(N)=O | -6.15%
38 | CC(N=C(NC#N)Nc1ccncc1)C(C)(C)C (stereo not drawn) | -4.49%
